The source of these data is the supplement of paper PMC6555819.

Holding throughout (assay): PBM binding z-score (relative to random genomic background probes); higher = stronger binding; sequences stand for … in GC…GCGATTGACAGCGTAGAATGAAGG
For assay [1], the system named is RARb homodimer (NR concentration 270 nM). The procedure, abridged: (§1)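 Custom Agilent 4×180K protein-binding microarrays carried double-stranded probes, each with a 34-nt variable region. These regions held direct-repeat seeds, single-nucleotide variants, half-site ablations and random human genomic background sequences. Ligand-free nuclear receptor dimers were incubated on the arrays for 1 h, antibodies against each partner (one per run) detected binding, and scanned fluorescence was regression-normalized. Binding z-scores take the random background probes as reference.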

The test system of assay [2] is RARg:RXRa (NR concentration 270 nM, RXRa partner concentration 90 nM). The procedure, abridged:
as §1

In assay [3] the test system is RARg homodimer (NR concentration 270 nM). The procedure, abridged:
as §1

In assay [4] the test system is RXRa DBDmut IVT, anti-RXR (DBD mutation: RXRa K156A/R161A, NR concentration 90 nM). The method in brief:
as §1

The subject of assay [5] is RXRa homodimer (NR concentration 180 nM). The procedure, abridged:
as §1

Assay [6] concerns THRa:RXRa (NR concentration 90 nM, RXRa partner concentration 90 nM). The procedure, abridged:
as §1

In assay [7] the test system is THRa homodimer (NR concentration 90 nM). The procedure, abridged:
as §1

The subject of assay [8] is VDR homodimer (NR concentration 270 nM). The procedure, abridged: as §1

Consider CCTATTAGTTGACCATAAGGGCAACCCAAGCTCG, for which the PBM binding z-score in assay [1] worked out at 2.32; in assay [2] it was 1.44; in assay [3] it was 1.19; in assay [4] it was 0.764; in assay [5] it was 0.835; in assay [6], 2.07. Besides, the PBM binding z-score in assay [7] was found to be 1.53; in assay [8], 1.28.
Take CGTCCAAGGTCAAAGGTAAGTGAAGAGATGACGG: the PBM binding z-score turned out to be 4.06 in assay [1]; 6.23 in assay [2]; 6.89 in assay [3]; 3.8 in assay [4]; 7.74 in assay [5]; 3.91 in assay [6]. Also, the PBM binding z-score is 1.96 in assay [7] and 2.48 in assay [8].
Consider CCTAACGGGTCACGAGGTTATAGCACGACGAGCG, for which the PBM binding z-score was determined as 3.65 in assay [1]; 5.84 in assay [2]; 4.93 in assay [3]; 1.5 in assay [4]; 6.09 in assay [5]; 3.44 in assay [6]. Also, the PBM binding z-score in assay [7] is 0.791; in assay [8], 1.91.
For the sequence ACTATCAGTTGACTTAGGGCAACCGATACGACGC, the PBM binding z-score turned out to be 0.986 in assay [1]; 0.641 in assay [2]; 1.1 in assay [3]; 0.226 in assay [4]; 0.399 in assay [5]; 1.46 in assay [6]. The PBM binding z-score in assay [7] was 0.315; in assay [8], 0.169.
Consider TCTGCTAGGTCAGTTGGCCAGCTAACGAGCTGCC, for which the PBM binding z-score in assay [1] is 2.15; in assay [2], 2.56; in assay [3] it was 3.53; in assay [4], 0.428; in assay [5] it was 0.616; in assay [6], 1.27. The PBM binding z-score in assay [7] is -0.473; in assay [8], -0.804.
As to CCGACTGGGGCATAAGGTTACAATAAGCCAGCCC, the PBM binding z-score is 1.61 in assay [1]; 1.66 in assay [2]; 1.08 in assay [3]; -0.313 in assay [4]; 1.18 in assay [5]; 1.95 in assay [6]. Further, the PBM binding z-score is 0.977 in assay [7] and -0.296 in assay [8].
Regarding GCAGACAGGTGAAACGCTGGTAACTCAGGGTGGC, the PBM binding z-score in assay [1] is -0.219; in assay [2] it was 0.167; in assay [3] it was -0.138; in assay [4], -0.318; in assay [5], 0.612; in assay [6] it was 0.209. In addition, the PBM binding z-score in assay [7] is -0.645; in assay [8], -0.838.
